# An excerpt weighted towards active compounds, which were near 2.8% of everything screened.
# KDM5B inhibitor: inhibitors of human KDM5B histone demethylase | Q9UGL1 | KDM5B demethylase, FDH-coupled NADH fluorescence (FDH is formaldehyde dehydrogenase) | Potency, µM (series often up to 57.7 µM), hits mostly inhibitors | 220,000 compounds, 2.6% hits; further: potency means the concentration at half of the fitted maximal effect; 0% is about no effect; nearly all actives have a fitted effect of over 70% in size
#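 Coupled FDH/NAD⁺ fluorescence readout. KDM5BΔAP 200 nM final; compound titration, 10 min RT preincubation; substrate mix 12.5 µM H3K4me3, 25 µM 2-OG, 50 µM Fe(II), 100 µM ascorbate, 0.25 mM NAD⁺, 0.25 U/mL FDH; ΔRFU over 30 min.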
# IP6K1 inh: IP6K1 kinase inhibition. 140,000 compounds, 0.81% hits. Q92551. IP6K1 kinase, ADP-Glo luminescence, 2 h; stronger effect = lower value. activity change, % (series mostly up to about 58 µM). AID 1645851; in the data active means activity change below about -25%; further: on the % scale 0 is the no-effect control and ±100 the full control effect
# Target sequence (Q92551 whole entry, looked up): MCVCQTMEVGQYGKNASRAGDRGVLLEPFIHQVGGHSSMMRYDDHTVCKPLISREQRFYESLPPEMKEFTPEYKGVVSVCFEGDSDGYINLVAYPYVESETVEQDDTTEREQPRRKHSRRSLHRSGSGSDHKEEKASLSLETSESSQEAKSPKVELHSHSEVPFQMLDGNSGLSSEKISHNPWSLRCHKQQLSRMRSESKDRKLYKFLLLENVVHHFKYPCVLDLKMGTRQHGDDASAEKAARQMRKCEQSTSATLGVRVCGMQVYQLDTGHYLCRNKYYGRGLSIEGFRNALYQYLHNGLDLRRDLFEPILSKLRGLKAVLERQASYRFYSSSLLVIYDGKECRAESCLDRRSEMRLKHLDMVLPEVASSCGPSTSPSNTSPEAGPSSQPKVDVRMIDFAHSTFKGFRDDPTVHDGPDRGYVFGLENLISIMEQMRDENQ
#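 ADP-Glo luminescence measures ADP made by human IP6K1 during a 2 h RT reaction with ATP/IP6 (mix at 1.3 mM/130 uM); top library doses 57.5 and 19.1 uM final.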
# IP6K1 inh cnf: human IP6K1 inhibition, confirmatory | shares compounds with IP6K1 inh | recombinant IP6K1 kinase, ADP-Glo luminescence, 2 h | Potency, µM (titrated, usually from 49 µM), inactives show at the highest dose activity change, negative = inhibition, most hits filed as inhibitors | 1,200 compounds, 13% hits; further: potency means the concentration at half of the fitted maximal effect; on the % scale 0 is the no-effect control and ±100 the full control effect; nearly all actives have a fitted effect of over 65% in size
# Numbers without * were called inactive; i = inactive; u = inconclusive; x = no result given; [ ] = dose if it differs, or a comment. Unless noted, the call rests on the fitted dose curve; in most records, active means well fitted inhibition curve with a large enough effect; inconclusive means small, poorly fitted or top-dose-only effect; inactive means no such curve, though single readings can be large or run the other way.
SMILES,KDM5B inhibitor,IP6K1 inh,IP6K1 inh cnf
CCOc1ccc(NC(=O)c2cc(=O)c3ccccc3o2)cc1,i,x,x
COc1cccc(CNC(=O)C2CCCN(c3nccc(Nc4ccccc4OC)n3)C2)c1 (stereo not drawn),x,-2.6,x
CCOC(=O)c1cnc2ccc(Cl)cc2c1Nc1ccc(N2CCOCC2)cc1,i,-25.4*,-12.8%
O=C(NCCc1cccnc1)c1ccccc1F,i,x,x
COc1ccc(C2CC(=O)Nc3nc(N)sc32)cc1OC (stereo not drawn),i,x,x
Cc1ccc(C(=O)NCc2nnc3ccc(-c4ccccc4)nn23)s1,u,15.1,x
O=[S+]1([O-])NCC2(CCCN(Cc3cccc(C(F)(F)F)c3)C2)Oc2ncccc21 (stereo not drawn),i,-1.6,x
COc1ccc(/C=C/c2ccc3c(c2)C(=O)N2CC[C@H](NC(=O)COCC(=O)O)[C@H]2C(=O)N3)cc1,22.4µM*,-5.2,x
COc1ccc(S(=O)(=O)N2CCC3(CC2)CC(N2CCOCC2)CCO3)cc1 (stereo not drawn),i,-25.7*,-16.1%
CCN(CC)CCCNC(=O)c1ccc2c(c1)NC(=O)C(CS(=O)(=O)Cc1ccc(F)cc1Cl)N2 (stereo not drawn),u,-10.2,x
CCc1nnc(NS(=O)(=O)c2ccc(NC(=S)NC(=O)/C=C/c3ccc(F)cc3)cc2)s1,x,-29.1*,20.6µM*
NC(=O)c1cccnc1N1CCC2(CCCN(Cc3cccc(F)c3F)C2)C1 (stereo not drawn),i,3.2,x
Cc1nn(C)c(C)c1-c1ccnc(NCCC2(O)CCN(C)CC2)n1,u,0.7,x
COc1ccc(N2CC(c3noc(-c4cc(C)cc(C)c4)n3)CC2=O)cc1 (stereo not drawn),i,22.6,x
COc1ccccc1-c1[nH]nc2ncc(-c3cccnc3OC)nc12,i,14.7,x
CN(Cc1cccs1)c1nc(-c2ccccc2C(F)(F)F)nc2ccccc12,x,x,8.3%
COc1ccc(C(=O)Nc2ccc(NC(=O)c3cccs3)cc2)cc1OC,u,-55.8*,-0.5%
CNC(=O)C1c2c(OC)ccc3c2C(=CC(C)(C)CO3)CN1Cc1ccccc1 (stereo not drawn),x,20.0,x
N#Cc1ccccc1S(=O)(=O)NCC(=O)O,i,x,x
CN(C)C(=O)c1[nH]cnc1C(=O)NCC(C)(C)C,i,x,x
CN1CCC([C@@H]2CN(C(=O)c3ccccc3Cl)C[C@H]2C(N)=O)CC1,i,-3.0,x
CN(C)c1ccc(NC(=O)c2cc3cc(F)ccc3[nH]2)cc1,i,x,x
COc1ccc(Br)cc1[C@@H]1Nc2ccc(C(=O)O)cc2[C@@H]2C=CC[C@@H]21,u,-40.2*,u
O=C(NCc1ccccc1)c1cccc(NC(=S)Nc2ccc(Br)cc2Cl)c1,i,x,x
CC(=O)Nc1ccc(C(=O)CSc2ccccc2Cl)cc1,i,x,x
SMILES,KDM5B inhibitor,IP6K1 inh,IP6K1 inh cnf
CCc1noc(-c2cccn3c(CNC(=O)CCc4ccccc4)nnc23)n1,u,-6.4,x
Cc1nc2ccccc2n1CCC(=O)N1C[C@@H](C)[C@](O)(C(C)C)C1,i,-37.1*,-9.4%
O=C(CCc1ccccc1)N1CCC2(CC1)CC(N(Cc1ccccc1)C1CC1)CCO2 (stereo not drawn),i,-27.3*,-14.3%
O=C(O)c1cc(O)c(O)c(O)c1,x,-28.4*,-11.0%
C/C(OC(=O)C12CC3CC(CC(C3)C1)C2)=C1/CCOC1=O,i,x,x
CC(C)CN1C(=O)c2cccn2CC1CNC(=O)c1cccs1 (stereo not drawn),i,-7.1,x
Cc1cc(C[C@@H]2COC[C@@H]2NC(=O)c2c(-c3ccccc3)noc2C)on1,i,4.7,x
Cn1cnc2cc(-c3cccc(N4CCOCC4)c3)cc(C(=O)NCc3cccnc3)c21,u,-10.0,x
COc1ccc(Cl)cc1NC(=O)CN(C)S(=O)(=O)c1ccc(Br)s1,i,-26.2*,28.8%
O=C(NC1CC1)c1cc(-c2ccccc2F)cc2c1OCCN2Cc1cccnc1,31.6µM*,-25.7*,u
COCC(=O)NC1CCN(c2nccc(Nc3ccccc3F)n2)CC1,x,-1.3,x
O=C(NCc1nnc2ccc(-c3ccccc3)nn12)c1ccc[nH]1,i,-4.8,x
Cc1nn2c(c1-c1ccccc1OCc1ccccc1)N(Cc1cccnc1)CCC2,i,12.7,x
O=C(O)CNCc1ccccc1,i,x,x
O=C(NCc1ccc(F)cc1)c1nc(-c2cccc(C(F)(F)F)c2)c2ccccn12,i,15.0,x
CC(C)CNC(=O)C1CCN(Cc2ccccc2-c2ccccc2F)CC1,x,7.8,x
c1ccc(-c2cnc3n[nH]c(-c4ccccc4)c3n2)cc1,u,28.8,x
Cc1ccc(-c2ccc3nnc(CNC(=O)c4cccc5[nH]ccc45)n3n2)cc1,i,-11.2,x
CN(C)c1cc(=O)c2ccnc(-c3ccc(O)c(F)c3)c2o1,u,-23.4,x
CCCCc1cc(=O)oc2c(C)c(OCC(=O)NCc3ccncc3)ccc12,i,x,x
COc1ccc(C)cc1NC(=O)Cn1c(N2CCc3ccccc3C2)nc(C)cc1=O,i,11.0,x
O=C(c1cc(O)c(O)c(O)c1)c1ccc(O)c(O)c1O,x,-66.7*,-27.2%
c1coc(-c2nc3nccc(-c4cc5ccccc5o4)n3n2)c1,u,-3.0,x
Brc1c(Br)c(Br)c2n[nH]nc2c1Br,x,x,0.731µM*
COc1ccc(CNC(=O)c2cc(-c3ccc(F)cc3)cc3ncn(C)c23)cc1OC,i,-10.2,x
SMILES,KDM5B inhibitor,IP6K1 inh,IP6K1 inh cnf
CC(=O)C(C(C)=O)=C1SCCCS1,i,x,x
O=C(NC1CCCCC1)c1ccc2nnc(-c3cccnc3)n2c1,x,24.5,x
COCCOc1cc(-c2noc([C@@H]3CCCN3CC3CC3)n2)ccn1,i,16.2,x
COCc1ncc(C)n1CCNC(=O)c1ccc(C)[nH]c1=O,22.4µM*,-15.8,x
Cc1cc(C(=O)NCC(=O)N2CCCCCNC(=O)CC2c2ccccc2)n(C)n1 (stereo not drawn),i,-3.9,x
CCC(=O)c1cc2c(cc1NC(=O)c1ccccc1F)OCCO2,i,19.4,x
CSC(C)C(=O)NC(C)C1CCCO1 (stereo not drawn),i,x,x
Cc1cc(C)cc(Nc2ncnc3c2nc2n3CCCC2)c1,u,-31.7*,-19.3%
O=C(Nc1ccc2c(N3CCCC3)ncnc2c1)c1ccc(Br)cc1,u,8.7,x
CN1CCN([C@H]2[C@@H]3OC[C@@H](O3)[C@@H](NCc3ccc(-c4ccccc4)cc3)[C@@H]2O)CC1,i,1.7,x
Cc1cccc(C)c1OCC(O)Cn1c(C)cc(=O)n2ncnc12 (stereo not drawn),i,x,x
CCOc1cc(C(=O)Nc2ccc(-c3nc4ncccc4o3)cc2C)cc(OCC)c1OCC,i,-26.2*,9.0%
CN1CCN(c2cc(=O)c3ccnc(-c4ccccc4O)c3o2)CC1,u,-15.0,x
COc1ccc(C(=O)NCc2nnc3ccc(-c4ccc(Cl)cc4)nn23)c(OC)c1,i,19.2,x
COc1ccc(OC)c(NC(=O)CSC2=Nc3ccccc3C3=NC(CC(=O)NCc4ccco4)C(=O)N23)c1 (stereo not drawn),i,-25.3*,x
O=[S+]([O-])(c1ccccc1)N1CCN(Cc2ccccc2-c2ccccc2F)CC1,x,19.0,x
Cc1cc(C)cc(NC(=O)CCCc2nc(-c3ccco3)no2)c1,i,-26.7*,-14.4%
CC(C)CC(NC(=O)C1CCC(C)CC1)C(=O)O (stereo not drawn),i,x,x
COc1ccc(OC)c(CN2CCCn3nc(C)c(-c4ccccc4C(C)C)c32)c1,u,19.5,x
CNC(=O)c1cc(-c2ccc(CO)cc2)cc2c1OCCN2Cc1cccnc1,28.2µM*,-26.5*,21.9%
N#Cc1ccc2ncnc(NCCc3ccccc3)c2c1,x,-45.0*,10.3µM*
COC(=O)CSc1nc2c(cnn2-c2ccc(F)cc2)c(=O)[nH]1,i,-31.7*,u
CC(NC(=O)c1cc(-c2ccc(Br)cc2)n[nH]1)c1ccc(F)cc1 (stereo not drawn),i,x,x
Cc1ccc(-c2nc(S(=O)(=O)c3ccc(C)cc3)c(N3CCCCC3)o2)cc1,u,-28.8*,u

# Screens from PubChem BioAssay.
